The whole screen tested about 2,400 compounds, of which about 750 (31%) were called active. Some of the results follow. A number with no mark means an inactive call.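 The calls were made as follows: active = median signal gain over dofetilide-blocked control wells reaching their mean plus 3 SD, so readout 1 at least 0; inactive = the rest.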

For this test, the target named is Voltage-gated inwardly rectifying potassium channel KCNH2 (Homo sapiens) (UniProt Q12809). In words: modulators restoring hERG flux under dofetilide – cell-based, thallium flux, duplicate retest, dofetilide IC70, confirmation (AID 1835). The conditions noted are these: hERG cell line, FluxOR thallium flux, dofetilide-blocked; at 10 µM; active compounds read high. For orientation: Block of hERG is tested as a sign of cardiac risk.
Sequence of Voltage-gated inwardly rectifying potassium channel KCNH2 (Homo sapiens) (Q12809 whole entry, looked up): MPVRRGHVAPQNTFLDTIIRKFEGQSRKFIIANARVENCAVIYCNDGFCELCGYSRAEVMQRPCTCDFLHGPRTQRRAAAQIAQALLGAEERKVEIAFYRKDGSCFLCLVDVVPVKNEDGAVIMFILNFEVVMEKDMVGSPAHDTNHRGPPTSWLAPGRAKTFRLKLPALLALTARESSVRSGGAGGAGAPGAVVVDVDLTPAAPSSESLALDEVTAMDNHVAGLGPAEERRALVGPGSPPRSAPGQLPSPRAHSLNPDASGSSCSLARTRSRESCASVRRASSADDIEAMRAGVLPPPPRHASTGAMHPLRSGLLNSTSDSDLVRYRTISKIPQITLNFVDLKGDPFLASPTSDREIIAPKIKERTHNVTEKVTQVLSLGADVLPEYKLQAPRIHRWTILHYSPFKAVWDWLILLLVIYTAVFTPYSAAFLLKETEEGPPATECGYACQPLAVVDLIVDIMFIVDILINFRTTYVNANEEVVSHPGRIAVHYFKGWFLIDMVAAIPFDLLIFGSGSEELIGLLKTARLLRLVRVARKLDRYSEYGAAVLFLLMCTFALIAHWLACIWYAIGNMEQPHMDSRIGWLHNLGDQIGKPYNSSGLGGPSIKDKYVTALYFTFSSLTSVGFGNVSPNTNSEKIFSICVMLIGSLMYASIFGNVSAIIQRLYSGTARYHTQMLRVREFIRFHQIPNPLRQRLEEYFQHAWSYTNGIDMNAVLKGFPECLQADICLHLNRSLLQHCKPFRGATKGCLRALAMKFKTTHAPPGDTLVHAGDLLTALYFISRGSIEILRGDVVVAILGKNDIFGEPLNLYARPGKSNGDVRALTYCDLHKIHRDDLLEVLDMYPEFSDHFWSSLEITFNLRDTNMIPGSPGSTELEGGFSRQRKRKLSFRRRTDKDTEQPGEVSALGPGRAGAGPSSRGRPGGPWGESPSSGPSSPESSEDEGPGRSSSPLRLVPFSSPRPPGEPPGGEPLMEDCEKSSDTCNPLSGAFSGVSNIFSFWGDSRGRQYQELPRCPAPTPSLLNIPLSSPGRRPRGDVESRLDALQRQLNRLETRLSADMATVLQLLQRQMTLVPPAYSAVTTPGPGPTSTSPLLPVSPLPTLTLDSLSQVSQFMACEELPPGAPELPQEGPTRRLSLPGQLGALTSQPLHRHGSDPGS
For `COC(=O)c1ccc(/C=C/c2ccc3cccc(OC)c3n2)cc1`, the activity increase over dofetilide control, less the hit threshold was -7%.

Turning to `O=C(OCc1ccccc1)C1=NNC2C(=O)N(c3ccc(Br)cc3)C(=O)C12` (configuration not stated), the activity increase over dofetilide control, less the hit threshold was -2%. The result for `CC(=O)Nc1ccccc1NC(=O)C/C(C)=N/NC(=O)c1ccc([N+](=O)[O-])c(Cl)c1` reads -13%. The value for `COCCNC(=O)CN(C(=O)c1ccc(N2CCCC2)nc1)c1ccccc1` was -15%; that for `O=C(NC(=S)Nc1nc(-c2ccccc2)cs1)c1cncc(Br)c1` was 1% (active). Regarding `COCCn1c(=S)[nH]c2sc3c(c2c1=O)CCCC3`, the activity increase over dofetilide control, less the hit threshold is 28% (active). The result for `O=C(CSc1ccccc1)N1CCN(S(=O)(=O)c2cccs2)CC1` reads -10%. The result for `COc1ccc([N+](=O)[O-])cc1N(CC(=O)NCc1ccco1)S(C)(=O)=O` reads -21%; that for `Fc1ccc2c(c1)C(c1ccncc1)=NNC(c1cccnc1)=N2`, -13%; that for `O=C(NC(=S)Nc1ccc(N2CCOCC2)c(Cl)c1)c1sc2ccccc2c1Cl`, 15% (active). As to `O=C(NCCc1nnc2ccc(NCc3ccc(Cl)cc3)nn12)c1ccccc1`, the activity increase over dofetilide control, less the hit threshold is -11%. The result for `CCCCOC(=O)Cn1c2ccc(OC)cc2c2nc3ccccc3nc21` reads -28%; that for `CCOC(=O)/C(C)=N/NC(=O)c1ccc([N+](=O)[O-])cc1`, 17% (active).

In the case of `Cc1cccc(C)c1NC(=O)Cn1cnc2c(=O)n(C)c(=O)n(C)c21`, the activity increase over dofetilide control, less the hit threshold was -17%. The result for `Cc1ccc(N/C=C/C(=O)c2cccs2)cc1` reads -15%. The result for `COc1ccc(OC)c(S(=O)(=O)Nc2ccc(O)c3ccccc23)c1` reads -4%; that for `CCCCOc1ccc(CC(=O)NCC(=O)O)cc1`, -17%. For `O=C(CCC(=O)Nc1ccccc1)NNC(=O)c1ccco1`, the activity increase over dofetilide control, less the hit threshold is -12%. The result for `COc1ccc(C(=O)CC(=O)C(=O)Nc2ccccc2)cc1` reads 5% (active); that for `COc1ccc(Cc2c(O)nc(SCC(=O)NC(C)(C)C)[nH]c2=O)cc1`, -17%; that for `O=C(NC(=S)Nc1ccccc1Cl)c1ccco1`, 18% (active). As for `CCOc1ccc(N)c(SSc2cc(OCC)ccc2N)c1`, the activity increase over dofetilide control, less the hit threshold is -43%. The value for `O=C(/C=C/c1ccccc1)CC(=O)c1ccccc1O` was 11% (active); that for `COc1ccc(CCNC(=O)c2ccc3c(c2)OCO3)cc1` was -16%; that for `CCN1C(=O)[C@H]2[C@@H](c3ccc(-c4ccc(OC)cc4)cc3)N[C@@](C)(C(=O)OC)[C@H]2C1=O` was -4%. The result for `CC(=O)Nc1nc2c(F)cccc2s1` reads -15%; that for `Cc1ccccc1Cn1c(O)c(N=NC(=S)Nc2ccccc2F)c2ccccc21`, 6% (active); that for `CCOC(=O)c1sc2ncnc(NCC(c3cccs3)N(C)C)c2c1C` (configuration not stated), 40% (active). The value for `Cc1ccc(C(=O)CC(=O)c2ccc(C)cc2O)cc1` was -1%; that for `Cc1ccc2nc(NC(=S)NC(=O)c3ccco3)sc2c1` was 50% (active). On to `Nc1nc2c(s1)CCCCCCCCCC2`, for which the activity increase over dofetilide control, less the hit threshold is -11%. The value for `CCCCC(=O)Nc1ccc(NCc2ccc(C)s2)cc1` was 14% (active); that for `C=CCN(CC=C)C(=S)NC(=O)c1ccc(OC)c(Br)c1` was 48% (active); that for `Cc1ccc(C(=O)NC(=S)Nc2ccccc2C(F)(F)F)cc1` was -6%. `Cc1cccc(NC(=O)CCNC(=O)c2ccco2)c1C`: the activity increase over dofetilide control, less the hit threshold was -13%.

Regarding `CCC1(C)CC2(CCCN(CCC(=O)c3ccccc3)C2)CCO1` (configuration not stated), the activity increase over dofetilide control, less the hit threshold is -34%. The result for `CC(C)CN1C(=O)/C(=C/c2ccco2)NC1=S` reads -26%. The result for `O=C(NC(=S)Nc1nc2c(s1)CCCC2)c1ccc(C(=O)c2ccccc2)cc1` reads -3%; that for `CC(=O)c1c(C)c2c(n1CCN(C)C)CCCC2`, 2% (active); that for `CC1CCN(S(=O)(=O)c2ccc3nc(N4CCN(c5ccccc5)CC4)ccc3c2)CC1`, -22%. As for `COc1cc(S(=O)(=O)Nc2c(C)cc(C)cc2C)ccc1Cl`, the activity increase over dofetilide control, less the hit threshold was -10%. The value for `Cc1oc(-c2cccs2)nc1CN1CCC(C(=O)N2CCCC2)CC1` was -11%; that for `O=c1c2cc(Cl)ccc2nc(-c2ccc(Cl)c(Cl)c2)n1O` was 124% (active); that for `Cc1c(C)c2ccc(OCC(=O)N[C@@H](Cc3ccccc3)C(=O)O)cc2oc1=O` was 2% (active). The value for `CCC1=NN(C(=O)c2ccc(Cl)cc2)C(O)(c2ccc(C)cc2)C1` (configuration not stated) was -14%; that for `O=C(Nc1nnc(-c2ccc3c(c2)CCCC3)o1)C1COc2ccccc2O1` (configuration not stated) was -12%. The value for `COCCN1C(=O)C(=O)/C(=C(/O)c2ccc(S(=O)(=O)N3CCOCC3)cc2)C1c1ccc(OC)c(OC)c1` (configuration not stated) was -17%; that for `O=C1OC(/C=C/c2ccc(Cl)cc2Cl)=NC/1=C\c1cccs1` was -7%. As for `O=C(CCCc1c[nH]c2ccccc12)Nc1ccc(S(=O)(=O)Nc2ncccn2)cc1`, the activity increase over dofetilide control, less the hit threshold is -19%.

For the compound `Cc1ccc(C(=O)Nc2nc3ccccc3c(=O)s2)cc1`, the activity increase over dofetilide control, less the hit threshold was 53% (active). For the compound `O=C(O)C[C@H]1c2cc(F)ccc2S(=O)(=O)N1C1CCCCC1`, the activity increase over dofetilide control, less the hit threshold was -15%. The value for `CCOC(=O)C1=C(c2ccccc2)NC(=O)NC1c1ccc(OC)c(OC)c1` (configuration not stated) was -6%; that for `Cc1ccc(N2C(=O)c3ccccc3C2(O)c2ncc[nH]2)cc1` (configuration not stated) was -18%; that for `COc1ccccc1C(=O)NNC(=O)C(=O)NC1CCCCC1` was 49% (active). The result for `C[C@@H]1CCCCCCCCCCC1=O` reads -15%; that for `CC(C)(C)c1ccccc1NC(=S)NC1CCCC1`, -7%; that for `Nc1nc(O)c(N=Nc2ccc(S(N)(=O)=O)cc2)c(=O)[nH]1`, 6% (active). The result for `Oc1c(N=NC(=S)Nc2ccccc2F)c2ccccc2n1Cc1ccccc1F` reads 19% (active); that for `O=C(CN1C(=O)c2cccc3cccc1c23)Nc1cccnc1`, -17%. For the compound `Cc1ccc(NC(=O)c2c([N+](=O)[O-])c(C(C)(C)C)nn2C)cc1`, the activity increase over dofetilide control, less the hit threshold was -1%. The result for `CC(NC(=O)CCCn1cc([N+](=O)[O-])cn1)c1ccccc1` (configuration not stated) reads -14%; that for `S=C(N/N=C/c1cccc2ccccc12)Nc1cccc(Cl)c1`, -8%.
